Bioassay records from PubChem BioAssay.
Akt phos inh – HTS Assay for Inhibitors of Akt Phophorylation: Primary Screen; Neuro2A IGF-stimulated pAkt S473 HTRF, 20 min; stronger effect = lower value; activity change, % for hits at 50 µM; 360,000 compounds, 0.32% hits; AID 651550, 2012; in the data active = activity change below about -80%; inconclusive = mostly about -51% to -80%; note: % is set by controls: 0 for no effect and ±100 for the full control effect
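Neuro2A cells (4,500/well, DMEM with 0.5% FBS) were treated with compound at a single 50 µM final concentration, stimulated with 6 nM IGF for 20 min at 37 °C, and lysed. Phospho-Akt Ser473 was read by HTRF as 665/615 ratio ×10^4.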
TSHR antagonist – Antagonists of the Thyroid Stimulating Hormone Receptor: HTS campaign; activity change, negative = inhibition, % at 11.5 µM; TSHR-expressing cells, TSH-stimulated cAMP HTRF, 2 h; stronger effect = lower value; 330,000 compounds, 0.2% hits; Thyrotropin receptor (Homo sapiens), P16473;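 active = activity change below a set negative limit, meaning inhibition stronger than a set level, cut at about -70% in these data; inconclusive = activity change between two set negative limits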; note: % is set by controls: 0 for no effect and ±100 for the full control effect
Target sequence (P16473 whole entry, looked up): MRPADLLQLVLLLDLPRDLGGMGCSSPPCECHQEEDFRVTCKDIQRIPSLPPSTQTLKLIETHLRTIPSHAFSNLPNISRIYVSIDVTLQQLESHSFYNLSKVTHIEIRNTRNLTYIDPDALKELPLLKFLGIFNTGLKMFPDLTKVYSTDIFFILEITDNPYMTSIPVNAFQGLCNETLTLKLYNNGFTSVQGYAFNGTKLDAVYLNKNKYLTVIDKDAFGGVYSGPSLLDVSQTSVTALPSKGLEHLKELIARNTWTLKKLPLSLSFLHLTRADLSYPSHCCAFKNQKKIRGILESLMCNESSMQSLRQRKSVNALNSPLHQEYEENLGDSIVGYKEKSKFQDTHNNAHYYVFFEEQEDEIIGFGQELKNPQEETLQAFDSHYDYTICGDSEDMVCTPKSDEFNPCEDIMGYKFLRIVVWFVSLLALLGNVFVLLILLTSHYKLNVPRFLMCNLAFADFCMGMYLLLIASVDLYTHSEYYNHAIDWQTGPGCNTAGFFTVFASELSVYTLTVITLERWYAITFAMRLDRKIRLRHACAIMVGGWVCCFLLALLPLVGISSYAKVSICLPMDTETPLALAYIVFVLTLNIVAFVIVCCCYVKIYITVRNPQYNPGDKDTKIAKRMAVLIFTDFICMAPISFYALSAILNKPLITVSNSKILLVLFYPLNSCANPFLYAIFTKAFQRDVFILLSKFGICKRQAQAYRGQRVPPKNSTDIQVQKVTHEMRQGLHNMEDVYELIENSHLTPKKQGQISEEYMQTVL
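TSHR-expressing cells, 200/well, pre-treated with compound, then stimulated with EC80 TSH (4nM final) for 2 hours at 37 deg C. cAMP measured by competitive HTRF: anti-cAMP cryptate antibody in lysis buffer plus cAMP-d2, read after 30 minutes at room temperature.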
RXFP1 antag – qHTS Assay for Antagonists of the Relaxin Receptor RXFP1 | Relaxin receptor 1 (Homo sapiens), Q9HBX9 | HEK293-RXFP1, relaxin-stimulated cAMP HTRF, 30 min; stronger effect = lower value | activity change, negative = inhibition, % at 57.5 µM | 350,000 compounds, 0.59% hits | AID 1259400, 2018;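 active = activity change of -60% or lower, but not beyond a set lower limit; inconclusive = change between -60% and -40%, or beyond the set limit; inactive = change above -40%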; note: % is set by controls: 0 for no effect and ±100 for the full control effect
gsp antagonist – qHTS for Antagonists of gsp, the Etiologic Mutation Responsible for Fibrous Dysplasia/McCune-Albright Syndrome: qHTS. gsp-mutant cells, cAMP HTRF, 30 min. Potency, µM (highest dose often 76.9 µM), inactives show at the top dose activity change, negative = inhibition, usual class: inhibitors. 340,000 compounds, 0.4% hits. AID 624288, 2012; calls by dose curve; cell line not stated here;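 note: intracellular cAMP measured with PDE inhibitor Ro 20-1724 present during compound exposure; potency is the fitted concentration of half-maximal effect; % is set by controls: 0 for no effect and ±100 for the full control effect; nearly all actives have a fitted effect of over 65% in size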
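Measurement of cellular cAMP by homogeneous time-resolved fluorescence following a 30 min compound exposure at 37C. The PDE inhibitor […] was present throughout; the assay buffer was DPBS with 0.05% BSA and 0.005% Tween 20.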
RXFP1 agonist – qHTS Assay for Agonists of the Relaxin Receptor RXFP1. AID 2676, 2010. 370,000 compounds, 0.3% hits. Potency, µM (titrated, usually from 57.5 µM), for the others: at the top dose activation, hits mostly activators. Relaxin receptor 1 (Homo sapiens), Q9HBX9. HEK293T-RXFP1 cAMP TR-FRET, 30 min; response scale: percent of porcine relaxin response, buffer zero; active = well fitted activation curve with a large enough effect; inconclusive = small, poorly fitted or top-dose-only effect; note: potency is the fitted concentration of half-maximal effect; % is set by controls: 0 for no effect and ±100 for the full control effect; nearly all actives have a fitted effect of over 60% in size
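HEK293 cells stably expressing RXFP1, treated 30 min at 37C with compounds plus PDE4 inhibitor Ro 20174; cAMP measured by HTRF TR-FRET. Normalized to buffer and 29 nM porcine relaxin; EC50 by Hill fit.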
gsp ag – qHTS for Agonist of gsp, the Etiologic Mutation Responsible for Fibrous Dysplasia/McCune-Albright Syndrome: qHTS; gsp mutant cells, cAMP HTRF, 30 min; Potency, µM (titrated, usually from 76.9 µM), for inactives: top-dose activation (cAMP increase), most hits filed as activators; 340,000 compounds, 0.13% hits; active = well fitted activation curve with a large enough effect; inconclusive = small, poorly fitted or top-dose-only effect, or another doubt; inactive = no such curve, though single readings can be large or run the other way; cell line not stated here;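 note: phosphodiesterase inhibitor Ro 20-1724 added with compounds to block cAMP breakdown; potency is the fitted concentration of half-maximal effect; nearly all actives have a fitted effect of over 60% in size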
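Cells in DMEM/10% FBS with G418 were pretreated with compounds in DMSO plus […] (300 uM stock) for 30 min at 37C. cAMP was measured by HTRF (cAMP-d2 plus anti-cAMP antibody-K) after 30 min at room temperature.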
Active calls of the source: *; i = inactive; ? = inconclusive; / = no result given; [ ] = remark or other dose. Compounds with a hit are over-represented: about 1.3% of the library has one in this group of screens.

SMILES	Akt phos inh	TSHR antagonist	RXFP1 antag	gsp antagonist	RXFP1 agonist	gsp ag
CN(C)C(=S)NC(=O)C12CC3(C)CC(C)(CC(C)(C3)C1)C2	i	-8.1	-0.2	15.5%	2.9%	-34.5%
Cc1ccc(Nc2nccc(N(C)c3ccc4c(C)n(C)nc4c3)n2)cc1S(N)(=O)=O	/	/	-39.4	/	/	/
CC(=O)Nc1ccc(Br)c2ccccc12	i	-2.5	3.8	11.7%	28.2µM*	28.2µM*
O=[N+]([O-])c1ccc(NC(=S)NCCc2ccc(Cl)cc2)cc1	i	-74.8*	/	-12.0%	-0.4%	0.6%
Nc1[nH]c(C(=O)c2ccccc2)c(-c2ccc(Cl)c(F)c2)c1C(=O)NCCc1c[nH]c2ccccc12	i	/	/	/	/	/
Cc1ccc(C(=O)c2oc3ccccc3c2NC(=O)COc2ccccc2C)cc1	/	/	/	/	22.7%	/
CC(C)CS(=O)(=O)c1oc(-c2ccc(F)cc2)nc1S(=O)(=O)c1ccccc1	/	/	-81.8*	/	3.9%	/
CN1CCc2c(sc3nc(SCC(=O)N4CCOCC4)nc(N)c23)C1	-104.0%*	1.6	9.3	3.4%	17.0%	?
O=C(NCc1ccccc1)NC1CC2CCC(C1)N2Cc1ccco1 (stereo unspecified)	i	7.0	-7.0	17.7%	0.5%	-0.6%
COc1ccc(-n2nc3ccc(NC(=O)c4c(OC)cccc4OC)cc3n2)cc1	/	/	-12.6	/	13.2%	/
COc1ccc(NC(=S)NCc2ccccc2)c(OC)c1	i	3.9	-73.2*	-0.1%	0.3%	-2.6%
O=S(=O)(Nc1ccc(-c2ccc(N3CCOCC3)nn2)cc1)c1ccc(Cl)c(Cl)c1	i	-33.7	-11.8	35.5µM*	-2.5%	18.6%[15.4 µM]
N#CCSc1nnc2sc3ccccc3n12	i	13.5	/	4.6%	13.9%	?
O=S(=O)(NCCN1CCOCC1)c1ccc(F)c(Cl)c1	i	9.8	-7.5	14.6%	-4.8%	14.2%
COc1ccc(C(=O)COC(=O)c2sc(C)nc2C)cc1Cl	i	-9.9	-10.3	-21.5%	0.0%	-2.9%
COc1ccc(Cl)cc1NC(=O)CN(C)C(=O)c1sccc1-c1ccccc1	i	-12.9	-8.3	?	5.1%	-22.4%
CCOC(=O)CC1CCCCN1C(=O)CCCn1nnnc1CN1CCC(C)CC1 (stereo unspecified)	i	-1.3	4.9	-16.2%	-1.9%	13.3%
O=[N+]([O-])c1cccc(/C=N/Nc2ccccn2)c1	i	-9.3	-4.3	4.7%	1.5%	?
Cc1ccccc1Oc1cc(-n2ncc(Cl)c(Cl)c2=O)ncn1	i	-89.6*	/	-36.7%	11.5%	16.3%
CN(C)S(=O)(=O)c1ccc2c(c1)C(=O)c1cc(S(=O)(=O)N(C)C)ccc1CC2	/	-2.4	/	/	-0.8%	/
Cc1nn(-c2ccccc2)c(C)c1/C=N/n1cnnc1	i	-3.7	-9.7	/	0.7%	-5.9%[15.4 µM]
CCCc1cc(C(=O)NC2CCCCC2)no1	i	6.7	8.1	4.7%	3.3%	-20.8%
CCCc1cc(C(=O)N(C2CCCCC2)C2CCCCC2)no1	i	-24.8	-70.4*	-25.7%	-0.2%	-50.9%
O=C(Cn1nnnc1-c1ccccc1F)Nc1ccc(OC(F)(F)F)cc1	/	/	-3.9	/	-1.3%	/
CCOC(=O)c1sc(NC(=O)c2c(OC)cccc2OC)nc1C	-119.0%*	0.0	2.2	-8.6%	0.3%	0.4%
SMILES	Akt phos inh	TSHR antagonist	RXFP1 antag	gsp antagonist	RXFP1 agonist	gsp ag
CCN(CC(=O)NCc1ccc(Cl)cc1)C(=O)NCc1ccc(Cl)cc1	i	8.6	2.5	-5.9%	0.4%	-3.5%[15.4 µM]
COCCn1c(=O)[nH]c2cc(C(=O)NCCN3CCN(c4cccc(Cl)c4)CC3)ccc2c1=O	-118.1%*	-4.2	-0.6	-24.9%	0.8%	-49.8%
C=CCc1cc(Cl)ccc1OCCCNC(C)CC (stereo unspecified)	i	3.8	-62.7*	14.0%	-1.0%	-23.7%
CCCS(=O)(=O)N1CCCC(C(=O)NC(C)c2ccc3c(c2)OCCO3)C1 (stereo unspecified)	-114.3%*	1.6	-9.5	3.8%	0.1%	-40.0%
O=C(CN1C2CCC1CC(NC(=O)Nc1ccccc1)C2)NCc1ccco1 (stereo unspecified)	-107.5%*	1.8	-10.6	9.4%	0.9%	-33.7%
COc1cccc(C2/C(=C(/O)c3ccc4c(c3)CC(C)O4)C(=O)C(=O)N2CCCn2ccnc2)c1 (stereo unspecified)	i	22.4	23.7	-7.4%	?	12.6µM*
CC1CCN(S(=O)(=O)c2ccc3c(ccc(=O)n3CC(=O)NCc3ccccc3Cl)c2)CC1	/	/	/	/	-0.6%	/
OCC1(Cc2cccc(Cl)c2)CCCN(Cc2ccc(F)c(F)c2)C1 (stereo unspecified)	i	15.5	-27.7	0.9%	-1.2%	5.9%[15.4 µM]
COc1ccc(NC(C)=O)c(C)c1	i	0.8	0.6	4.3%	3.0%	5.9%
CN1C(=O)/C(=C/c2ccc(OCc3ccccc3F)cc2)NC1=S	i	-70.2*	7.6	4.0%	1.3%	-35.8%
CCCOc1ccc(C(=O)CCC(=O)Nc2ccc(N3CCN(C)CC3)cc2)cc1	i	4.8	-11.7	14.8%	0.8%	?
COC(=O)c1ccc(OC(=O)CS(=O)c2ccccc2[N+](=O)[O-])cc1 (stereo unspecified)	i	6.5	0.4	0.0%	-2.5%	-5.9%[15.4 µM]
Oc1cccc(Nc2nc(O)c(/C=C3\C=Nc4ccccc43)s2)c1	i	-20.5	-1.0	?	1.1%	?
COC(=O)c1ccc(NC(=O)COc2ccc(C3C(C#N)=C(N)Oc4c3ccc3ccccc43)cc2OC)cc1 (stereo unspecified)	i	-2.2	-5.8	-8.5%	1.8%	-0.6%
O=C(Cn1nnc(-c2cccs2)n1)NCc1cccs1	i	-8.0	-5.6	12.3%	0.8%	1.5%[15.4 µM]
CCOc1ccc(/C=C(\C#N)C(=O)c2c(C)[nH]c3ccccc23)cc1OC	i	2.2	-62.6*	?	2.1%	4.7%[15.4 µM]
CNC(=O)c1c(NC(=O)c2ccco2)sc(C)c1C	i	-17.7	-88.4*	2.6%	-0.8%	-10.3%[15.4 µM]
O=[N+]([O-])c1cccc(/C=N/Nc2nccnc2Cl)c1	-82.9%*	10.3	-13.9	6.4%	5.3%	31.2%
